# Only a selection was taken, and hits are over-represented in it overall.
# HT1080NT lethal: qHTS for induction of synthetic lethality in tumor cells producing 2HG: qHTS for the HT-1080-NT fibrosarcoma cell line; HT-1080-NT fibrosarcoma viability, CellTiter-Glo ATP luminescence, 48 h; Potency, µM (series often up to 46.1 µM), without a hit: at the top dose activity, negative = less viability, most hits filed as cytotoxic; actives 1.6% (n = 360,000); AID 686970, 2013;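 also: NT is the 2HG producing partner of a matched IDH1 knockdown line; potency is read from the fitted curve at half-maximal effect; 0% = DMSO-treated cells and -100% = media-only wells without cells; nearly all actives have a fitted effect of over 55% in size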
#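 Luminescent CellTiter-Glo readout after 48 hours of compound exposure at 37 degrees C defined viability of HT-1080-NT cells. Activity was normalized to DMSO wells and cell-free media wells; concentration-response curves were fitted and assigned curve classes.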
# ALOX12 inh: Primary qHTS assay for inhibitors of human arachidonate 12S-lipoxygenase (ALOX12): Round 2; purified 12hLO, xylenol orange hydroperoxide absorbance; AID 1671190, 2021; actives 1.1% (n = 580,000); Potency, µM (top dose mostly 108 µM), without a hit: at the highest dose activity change, negative = inhibition, most hits filed as inhibitors; Polyunsaturated fatty acid lipoxygenase ALOX12 (Homo sapiens), P18054; also: potency is read from the fitted curve at half-maximal effect
# Target sequence (P18054 whole entry, looked up): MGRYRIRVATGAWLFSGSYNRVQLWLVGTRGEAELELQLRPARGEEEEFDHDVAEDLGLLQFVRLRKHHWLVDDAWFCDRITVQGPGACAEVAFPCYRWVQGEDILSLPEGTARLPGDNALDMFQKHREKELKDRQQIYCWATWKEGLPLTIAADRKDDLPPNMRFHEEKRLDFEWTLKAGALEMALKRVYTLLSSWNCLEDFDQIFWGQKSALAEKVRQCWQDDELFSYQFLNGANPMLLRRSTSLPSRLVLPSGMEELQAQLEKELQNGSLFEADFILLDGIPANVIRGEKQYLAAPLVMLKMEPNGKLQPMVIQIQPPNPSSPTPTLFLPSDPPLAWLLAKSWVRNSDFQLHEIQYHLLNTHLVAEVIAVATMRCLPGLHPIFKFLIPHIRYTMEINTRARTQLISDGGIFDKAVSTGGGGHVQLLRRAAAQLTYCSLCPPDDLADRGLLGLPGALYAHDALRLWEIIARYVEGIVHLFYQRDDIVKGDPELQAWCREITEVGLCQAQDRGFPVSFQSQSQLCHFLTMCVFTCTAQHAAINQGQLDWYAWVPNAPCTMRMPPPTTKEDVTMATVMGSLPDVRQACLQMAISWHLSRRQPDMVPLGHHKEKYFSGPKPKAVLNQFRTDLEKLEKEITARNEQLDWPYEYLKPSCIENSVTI
#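 Hydroperoxide product was detected by ferrous iron/xylenol orange as the 573 to 405 nm absorbance ratio. Arachidonic acid at 40 uM (final) was turned over for 30 min at room temperature by 150 nM human 12hLO, pH 7.0 Hepes buffer, after 15 min compound preincubation.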
# TDP1 cell CPT: qHTS for Inhibitors of human tyrosyl-DNA phosphodiesterase 1 (TDP1): qHTS in cells in presence of CPT; AID 686979, 2013; actives 12% (n = 420,000); Potency, µM (top dose mostly 46.2 µM), without a hit: at the highest dose activity change, negative = growth inhibition, most hits filed as inhibitors; chicken DT40 Tdp1-/-;hTDP1 cells + 20 nM CPT, ATP luminescence, 48 h; also: potency is read from the fitted curve at half-maximal effect; nearly all actives have a fitted effect of over 55% in size
#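 Chicken DT40 Tdp1-/- cells complemented with human TDP1, 400 cells/well, exposed to compounds plus 20 nM camptothecin for at least 48 h at 37 C; viability read as ATP content by CellTiter-Glo luminescence.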
# DT40 TDP1 no CPT: qHTS for Inhibitors of human tyrosyl-DNA phosphodiesterase 1 (TDP1): qHTS in cells in absence of CPT; DT40 Tdp1-/- hTDP1 cells, no CPT, ATP luminescence, 48 h; Potency, µM (series often up to 46.2 µM), without a hit: at the top dose activity change, negative = growth inhibition, hits mostly inhibitors; actives 15% (n = 420,000); AID 686978, 2013; also: potency is read from the fitted curve at half-maximal effect; nearly all actives have a fitted effect of over 55% in size
#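 Compound effects on proliferation are scored in DT40 Tdp1-/-;hTDP1 cells in the absence of CPT. ATP levels (CellTiter-Glo luminescence) are recorded after a ≥48 hr, 37 °C incubation.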
# IL1B secr inh: qHTS for Inhibitors of Inflammasome Signaling: IL-1-beta AlphaLISA Primary Screen | THP-1 LPS/ATP IL-1B secretion, AlphaLISA, 16 h; active compounds read low | activity change, % at 57.5 µM | actives 4.7% (n = 360,000); in the data active = activity change below about -50%; inconclusive = mostly about -30% to -49%
#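 Secreted IL-1B measured by AlphaLISA bead assay after 16 h compound exposure of THP-1 cells; compounds (final up to 57.5 uM) added 1 h before LPS (250 ng/mL) and ATP (1.25 mM) stimulation; lower signal means less secretion.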
# HT1080 IDH1KD tx: qHTS for induction of synthetic lethality in tumor cells producing 2HG: qHTS for the HT-1080-IDH1KD cell line; HT-1080 IDH1 knockdown viability, ATP luminescence, 48 h; Potency, µM (top dose mostly 46.1 µM), for inactives: at the top dose activity, negative = toxicity, usual class: cytotoxic; actives 2% (n = 360,000); AID 686971, 2013;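 also: potency is read from the fitted curve at half-maximal effect; 0% = DMSO wells and -100% = cell-free medium wells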
#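 Cytotoxicity counter-line: IDH1KD HT-1080, 48 h, CellTiter-Glo. Curves classed by r2, magnitude and activity.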
# Active calls of the source: *; ? = inconclusive; . = no result given; [ ] = remark or other dose. Unless noted, calls follow the shape of the dose curve; as a rule, active = well fitted curve in the direction sought with a large enough effect; inconclusive = small, poorly fitted or top-dose-only effect, or another doubt; inactive = no such curve, though single readings can be large; an effect the other way counts as inactive or inconclusive. Unless noted, % is scaled to controls: 0 for no effect and ±100 for the full control effect.
SMILES,HT1080NT lethal,ALOX12 inh,TDP1 cell CPT,DT40 TDP1 no CPT,IL1B secr inh,HT1080 IDH1KD tx
O=c1c2ccccc2[se]c2ccccc12,.,10%,.,.,.,.
O=C1CCCCC1CN1CCCCC1 (stereo not drawn),.,-6%,?,-30%,.,.
COc1ccc(/C=C/c2cc(O)cc(O)c2)cc1,.,.,2.6µM*,4.6µM*,.,.
O=C1c2ccccc2C(=O)N1Cc1nc2ccccc2c(=O)n1-c1ccccn1,4%,-1%,-1%,-9%,16,18%
CC(=O)Nc1cccc(-c2ccnc3c2CC(C(=O)NCc2ccco2)O3)c1 (stereo not drawn),?,-3%,1.8µM*,1.6µM*,23,2.3µM*
CCOc1ccc(CN(CCc2ccc3c(c2)OCO3)Cc2cccc(Br)c2)cc1,.,?,2.1µM*,?,.,.
CC(C)c1ccc(NC(=O)C2CCN(S(=O)(=O)c3ccc(Br)s3)CC2)cc1,.,-18%,?,?,.,.
Cn1nc(C2CCCNC2)n(C2CCCC2)c1=O (stereo not drawn),.,44%,.,.,.,.
Clc1ccc2c(c1)C(c1ccccc1Cl)=NCc1nnc(N3CCN(CCSc4ccccc4)CC3)n1-2,-5%,?,26µM*,?,28,-8%
O=[N+]([O-])c1ccc(NCc2ccc(Cl)cc2)c2ccncc12,2%,0%,23µM*,21µM*,-57*,0%
N#Cc1cc2c(nc1SCC(=O)Nc1ccc(F)c(Cl)c1)C1CCN2CC1,.,-2%,.,.,.,.
CCOc1ccc(CCNC(=O)c2ccc(CS(=O)(=O)c3ccccc3C)o2)cc1OCC,.,-9%,?,15µM*,.,.
COc1ccc(-c2nc3ccc(Br)cn3c2CC(=O)N2CCCC2)cc1OC,18%,0%,-20%,?,4,4%
Cc1cc(OCC(=O)N2CCC(C(=O)O)CC2)c2c3c(c(=O)oc2c1)CCCC3,1%,37%,-6%,-6%,4,7%
Cc1cc(N(CCCl)CCCl)ccc1/C=N/N=C(\N)c1cnccn1,-2%,?,7.3µM*,12µM*,-55*,-12%
COc1ccc(/C=C/C(=O)c2ccccc2)cc1COc1ccc(F)cc1,?,19%,?,21µM*,-52*,?
Cc1ccc(C(=O)Nc2ccccc2)cc1S(=O)(=O)N1CCCC1,.,-4%,.,.,.,.
COc1ccc(Nc2nc(N3CCCC3)nc3ccccc23)c(OC)c1,?,-13%,?,?,-99*,11µM*
COC1CC(C)C(OC)c2cc(O)cc(c2O)NC(=O)C(C)=CC=CC(C)C(OC(N)=O)C(C)=CC(C)C1OC (stereo not drawn),-21%,-26%,0.092µM*,0.15µM*,-101*,23µM*
CCCCn1c(C)c(C(=O)OCC)c2c(CN3CCCC3)c(O)ccc21,?,?,18µM*,12µM*,-79*,-30%
CC(C)CCOc1cccc(CCN)c1,.,4%,.,.,.,.
COc1ccc(CN2CCCC(C(=O)c3cccc(Cl)c3)C2)cc1 (stereo not drawn),-1%,-16%,?,?,-12,-1%
c1cncc(C2=NOC3(CCN(C4COC4)CC3)C2)c1,.,3%[12.5 µM],.,.,.,.
CN(C)C/C=C(\c1ccc(Br)cc1)c1cccnc1,?,?,-28%,?,-25,?
CCOCCCNC(=O)N1[C@H]2CC[C@@H]1c1cnc(-c3ccccc3)nc1C2,.,36%,.,.,.,.
SMILES,HT1080NT lethal,ALOX12 inh,TDP1 cell CPT,DT40 TDP1 no CPT,IL1B secr inh,HT1080 IDH1KD tx
CC(Nc1ccc([N+](=O)[O-])c2cnccc12)C12CC3CC(CC(C3)C1)C2 (stereo not drawn),.,1%,.,.,.,.
CC12CCC(=O)C=C1CCC1C2CCC2(C)C(O)CCC12 (stereo not drawn),5%,-8%,23µM*,?,-16,-3%
c1ccc(C2=NOC3(CCCN(CC4CCCCC4)C3)C2)nc1 (stereo not drawn),.,1%[6.33 µM],.,.,.,.
COc1cccc(NP(=O)(Oc2ccccc2Cl)Oc2ccccc2Cl)c1,21µM*,3%,?,18µM*,-87*,?
CCC(C)C1NC(=O)C2CCCN2C(=O)C(CC(C)C)OC(=O)CCNC(=O)C(C)N(C)C(=O)C(C(C)C)N(C)C1=O (stereo not drawn),18µM*,11%,3.3µM*,4.1µM*,-14,23µM*
COC(=O)C1C(c2ccccc2)CC2CCC1N2C (stereo not drawn),.,1%,.,.,.,.
c1cc(OCCN2CC2)ccn1,-6%,4%,3.3µM*,7.3µM*,14,-13%
CN1[C@@H]2CC[C@H]1CC(OC1c3ccccc3CCc3ccccc31)C2 (stereo partly drawn),16µM*,-11%,8.2µM*,2.6µM*,?,26µM*
COc1cccc(N2C(=O)NC(=O)/C(=C/c3ccc4c5c(cccc35)CC4)C2=O)c1,.,40µM*,.,.,.,.
Cc1cccc(N2C(=O)NC(=O)/C(=C\c3cc(C)n(-c4sc5c(c4C#N)CCCC5)c3C)C2=O)c1C,?,?,?,?,-138*,16µM*
C#C[C@H]1CN2CC[C@H]1C[C@@H]2CNC(=O)COc1ccccc1,.,28%[176 µM],.,.,.,.
O=C(c1ccc(-c2ccccc2)c(F)c1)C1CCCN(CCO)C1 (stereo not drawn),?,-7%,?,?,-75*,?
Oc1cc(Cl)cc(Cl)c1,.,-31%,.,.,.,.
CCN1C[C@@H]2[C@@H]3C(=O)N(Cc4ccccc4)C(=O)[C@@H]3[C@](CC)(C1=O)N2C(=O)c1ccc(C(C)(C)C)cc1,0%,4%,?,?,23,0%

# Screens from PubChem BioAssay.
